Experimental data taken from PubChem BioAssay AID1159580 (chemical genetic matrix, 2015).
Screen size: about 5,500 compounds; about 2,000 (36%) were called active. Not shown: some 18% with an inconclusive outcome. Cut-off read from the data, not from the text of the source: active = normalized growth mostly below about 0.91 (no sharp cut-off); inconclusive = no clear call, values can overlap the other calls; inactive = mostly above about 0.92. The list shows a part of the results.

Test: chemical genetic growth profiling, strain panel (AID 1159580);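 note: tested at 20 µM; growth read once vehicle control cultures reached saturation at 30 °C; 1 = growth at the plate median or of vehicle wells; lower values mean less growth of the strain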
Settings: S. cerevisiae deletion strains, growth OD

Measured: normalized growth

NC(=NCCC[C@H](N)C(=O)O)N[N+](=O)[O-]
inactive: locus YAL013W, strain DEP1, active compounds read low 0.99 | locus YAL021C, strain ccr4, active compounds read low 1.02 | locus YAL026C, strain drs2, active compounds read low 1.03 | locus YAL030W, strain snc1, active compounds read low 1.02 | locus YBL061C, strain skt5, active compounds read low 1.02 | locus YBR009C, strain hhf1, active compounds read low 1.02 | locus YBR021W, strain FUR4, active compounds read low 0.992 | locus YBR023C, strain chs3, active compounds read low 1.02 | locus YBR171W, strain sec66, active compounds read low 1.03 | locus YBR229C, strain ROT2, active compounds read low 1 | locus YBR231C, strain swc5, active compounds read low 1.02 | locus YBR279W, strain paf1, active compounds read low 1.02 | locus YCL011C, strain gbp2, active compounds read low 1.03 | locus YCL016C, strain dcc1, active compounds read low 1.02 | locus YCL029C, strain bik1, active compounds read low 0.994 | locus YCL069W, strain vba3, active compounds read low 1.01 | locus YCR088W, strain abp1, active compounds read low 1.03 | locus YDL005C, strain med2, active compounds read low 1.03 | locus YDL035C, strain GPR1, active compounds read low 1 | locus YDL040C, strain nat1, active compounds read low 1.02 | locus YDL074C, strain BRE1, active compounds read low 0.978 | locus YDL101C, strain DUN1, active compounds read low 1 | locus YDL134C, strain PPH21, active compounds read low 1.01 | locus YDL185W, strain tfp1, active compounds read low 1.01 | locus YDL192W, strain arf1, active compounds read low 1.01 | locus YDR001C, strain nth1, active compounds read low 1.01 | locus YDR069C, strain doa4, active compounds read low 1.03 | locus YDR101C, strain arx1, active compounds read low 0.946 | locus YDR137W, strain rgp1, active compounds read low 1.05 | locus YDR150W, strain NUM1, active compounds read low 0.992 | locus YDR159W, strain sac3, active compounds read low 0.991 | locus YDR162C, strain NBP2, active compounds read low 1.02 | locus YDR195W, strain ref2 1.04 | locus YDR297W, strain sur2, active compounds read low 1.02 | locus YDR318W, strain mcm21, active compounds read low 1.01 | locus YDR334W, strain swr1, active compounds read low 1.02 | locus YDR335W, strain msn5, active compounds read low 1.03 | locus YDR388W, active compounds read low 1.02 | locus YDR392W, strain spt3, active compounds read low 1.03 | locus YDR502C, strain sam2, active compounds read low 1.01 | locus YEL003W, strain gim4, active compounds read low 1.02 | locus YEL037C, strain rad23, active compounds read low 1.03 | locus YEL061C, strain CIN8 (second series), active compounds read low 1.01 | locus YEL061C, strain CIN8, active compounds read low 0.983 | locus YER015W, strain faa2, active compounds read low 1.03 | locus YER016W, strain bim1, active compounds read low 1.01 | locus YER110C, active compounds read low 1.01 | locus YER111C, strain swi4, active compounds read low 1.04 | locus YER155C, strain BEM2 (second series), active compounds read low 1.06 | locus YER155C, strain BEM2, active compounds read low 1 | locus YER167W, strain BCK2, active compounds read low 0.998 | locus YFR010W, strain ubp6, active compounds read low 1.03 | locus YGL078C, strain dbp3, active compounds read low 1 | locus YGL086W, strain mad1, active compounds read low 0.982 | locus YGL167C, strain pmr1, active compounds read low 1.02 | locus YGL173C, strain kem1, active compounds read low 1.02 | locus YGL227W, strain vid30, active compounds read low 1.01 | locus YGL240W, strain doc1, active compounds read low 1.04 | locus YGL248W, strain PDE1, active compounds read low 1 | locus YGL253W, strain hxk2, active compounds read low 1.02 | locus YGR078C, strain PAC10, active compounds read low 0.972 | locus YGR135W, strain pre9, active compounds read low 1.06 | locus YGR229C, strain SMI1, active compounds read low 1.01 | locus YGR252W, strain gcn5, active compounds read low 1.07 | locus YHR013C, strain ard1, active compounds read low 1.05 | locus YHR027C, strain rpn1, active compounds read low 1.02 | locus YHR030C, strain SLT2, active compounds read low 0.994 | locus YHR079C, strain IRE1 (second series), active compounds read low 1.01 | locus YHR094C, strain hxt1, active compounds read low 1.01 | locus YHR129C, strain ARP1, active compounds read low 1.01 | locus YHR142W, strain chs7, active compounds read low 1.05 | locus YHR200W, strain rpn10, active compounds read low 0.996 | locus YIL066C, strain RNR3, active compounds read low 1.01 | locus YIL073C, strain SPO22, active compounds read low 1.05 | locus YIL125W, strain kgd1, active compounds read low 0.999 | locus YIR030C, strain dcg1, active compounds read low 1.01 | locus YJL092W, strain hpr5, active compounds read low 1.02 | locus YJL095W, strain BCK1 (second series), active compounds read low 1.03 | locus YJL095W, strain BCK1, active compounds read low 1 | locus YJL115W, strain asf1, active compounds read low 1.04 | locus YJL129C, strain trk1, active compounds read low 1.05 | locus YJL134W, strain LCB3, active compounds read low 1 | locus YJL154C, strain vps35, active compounds read low 1.02 | locus YJL164C, strain tpk1, active compounds read low 1.02 | locus YJL166W, strain qcr8, active compounds read low 1.03 | locus YJL168C, strain set2, active compounds read low 0.999
